Common to all, as to assay: DAPPL (digital affinity profiling via proximity ligation, sequencing); 10 mM Tris-HCl pH 7.5, 50 mM NaCl, 1 mM DTT, 4% glycerol, room temperature, 30 min; GST-TFs on glutathione beads, 16-mer random dsDNA library, 0.1% formaldehyde crosslink after washing; high values mean tight binding
In one assay the target is T1, FEV (Homo sapiens, UniProt Q99581 1-238).
T1 sequence: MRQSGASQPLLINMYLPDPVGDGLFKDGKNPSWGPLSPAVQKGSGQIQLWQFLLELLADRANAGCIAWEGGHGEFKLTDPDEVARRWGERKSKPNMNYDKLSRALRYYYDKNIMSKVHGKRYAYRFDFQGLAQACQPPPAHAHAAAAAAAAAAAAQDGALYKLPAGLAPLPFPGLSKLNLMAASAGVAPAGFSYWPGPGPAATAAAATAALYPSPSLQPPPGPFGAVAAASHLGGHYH
The note with it: protein: recombinant; tags: N-terminal GST; dsDNA, one strand shown. A digest of the protocol: (§1)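 Yeast served to express human transcription factors as GST fusions, which were then captured on glutathione beads and labelled with DNA barcodes. Pooled with a tag-only sample, they were incubated with 200 nmole of a 16-mer random double-stranded DNA library for 30 min at room temperature in Tris/NaCl/DTT/glycerol buffer, washed, crosslinked with 0.1% formaldehyde, ligated by proximity, amplified by PCR and sequenced. Dividing each hexamer's read frequency for a factor by its frequency for the tag-only sample gives the binding signal.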

The target of a further assay is ETV5 (Homo sapiens, UniProt P41161 1-510). The note with it: protein: recombinant; tags: N-terminal GST; dsDNA, one strand shown. The essentials:
as §1

For another assay, the target named is HSF1 (Homo sapiens, UniProt Q00613 1-529). The note with it: protein: recombinant; tags: N-terminal GST; chain copies: 3; dsDNA, one strand shown. A digest of the protocol: as §1
HSF1, sequence (Q00613 whole entry): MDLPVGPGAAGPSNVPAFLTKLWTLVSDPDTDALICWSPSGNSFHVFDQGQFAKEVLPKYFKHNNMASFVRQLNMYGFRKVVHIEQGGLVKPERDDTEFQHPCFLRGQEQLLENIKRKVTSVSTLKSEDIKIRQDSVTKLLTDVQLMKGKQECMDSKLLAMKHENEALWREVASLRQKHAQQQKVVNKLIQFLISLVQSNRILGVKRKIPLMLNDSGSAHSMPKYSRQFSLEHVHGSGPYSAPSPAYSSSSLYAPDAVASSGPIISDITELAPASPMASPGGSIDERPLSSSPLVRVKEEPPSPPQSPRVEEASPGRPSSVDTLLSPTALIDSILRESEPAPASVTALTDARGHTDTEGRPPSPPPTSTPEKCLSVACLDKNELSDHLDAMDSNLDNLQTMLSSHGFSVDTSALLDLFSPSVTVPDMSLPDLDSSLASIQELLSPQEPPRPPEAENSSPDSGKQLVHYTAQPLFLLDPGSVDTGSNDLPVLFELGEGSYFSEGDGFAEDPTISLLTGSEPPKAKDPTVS
The target of a further assay is T2, SPIC (Homo sapiens, UniProt Q8N5J4 1-248).
T2 sequence: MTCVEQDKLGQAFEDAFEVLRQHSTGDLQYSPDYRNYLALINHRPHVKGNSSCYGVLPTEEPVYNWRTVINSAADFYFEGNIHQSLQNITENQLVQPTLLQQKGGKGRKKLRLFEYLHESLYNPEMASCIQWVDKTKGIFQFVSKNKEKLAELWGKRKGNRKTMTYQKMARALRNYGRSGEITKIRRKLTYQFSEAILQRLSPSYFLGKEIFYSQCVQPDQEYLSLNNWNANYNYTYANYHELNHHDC
The note with it: protein: recombinant; tags: N-terminal GST; dsDNA, one strand shown. A digest of the protocol:
as §1

The target in the next assay is ELF4 (Homo sapiens, UniProt Q99607 1-663). As to conditions: protein: recombinant; tags: N-terminal GST; dsDNA, one strand shown. The essentials: as §1
ELF4, sequence (Q99607 whole entry): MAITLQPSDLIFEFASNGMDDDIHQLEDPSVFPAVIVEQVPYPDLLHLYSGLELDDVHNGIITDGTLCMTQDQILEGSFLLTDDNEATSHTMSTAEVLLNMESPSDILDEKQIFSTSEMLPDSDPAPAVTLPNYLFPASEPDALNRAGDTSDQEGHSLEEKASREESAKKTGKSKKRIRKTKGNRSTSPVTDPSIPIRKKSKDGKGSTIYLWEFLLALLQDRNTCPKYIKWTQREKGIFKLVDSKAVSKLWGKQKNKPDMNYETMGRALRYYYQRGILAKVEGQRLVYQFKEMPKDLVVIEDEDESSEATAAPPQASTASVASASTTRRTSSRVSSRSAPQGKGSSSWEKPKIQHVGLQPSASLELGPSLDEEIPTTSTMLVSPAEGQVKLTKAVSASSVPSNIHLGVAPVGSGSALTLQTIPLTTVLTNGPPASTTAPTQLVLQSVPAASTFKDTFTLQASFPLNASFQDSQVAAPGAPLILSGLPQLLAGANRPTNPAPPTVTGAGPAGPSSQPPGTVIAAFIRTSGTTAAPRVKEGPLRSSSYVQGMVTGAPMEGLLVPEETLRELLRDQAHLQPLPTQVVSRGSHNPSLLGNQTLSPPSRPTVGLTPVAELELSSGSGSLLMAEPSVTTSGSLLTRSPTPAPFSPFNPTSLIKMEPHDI
A further assay deals with T3, ELK4 (Homo sapiens, UniProt P28324-2 1-405).
T3 sequence: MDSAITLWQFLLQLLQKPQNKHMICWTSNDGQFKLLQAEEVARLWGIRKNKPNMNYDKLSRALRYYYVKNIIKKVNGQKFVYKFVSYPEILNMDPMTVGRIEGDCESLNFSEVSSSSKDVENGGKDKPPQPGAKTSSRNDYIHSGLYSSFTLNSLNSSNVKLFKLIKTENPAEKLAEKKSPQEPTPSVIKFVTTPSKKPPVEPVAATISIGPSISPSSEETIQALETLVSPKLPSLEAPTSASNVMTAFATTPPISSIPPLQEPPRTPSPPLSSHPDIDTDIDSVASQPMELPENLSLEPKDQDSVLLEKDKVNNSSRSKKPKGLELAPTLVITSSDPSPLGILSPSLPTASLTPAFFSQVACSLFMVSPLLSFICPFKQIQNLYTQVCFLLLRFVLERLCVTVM
The note with it: protein: recombinant; tags: N-terminal GST; dsDNA, one strand shown. The essentials: as §1

For the next assay, the target named is T4, ETV2 (Homo sapiens, UniProt O00321 1-342).
T4 sequence: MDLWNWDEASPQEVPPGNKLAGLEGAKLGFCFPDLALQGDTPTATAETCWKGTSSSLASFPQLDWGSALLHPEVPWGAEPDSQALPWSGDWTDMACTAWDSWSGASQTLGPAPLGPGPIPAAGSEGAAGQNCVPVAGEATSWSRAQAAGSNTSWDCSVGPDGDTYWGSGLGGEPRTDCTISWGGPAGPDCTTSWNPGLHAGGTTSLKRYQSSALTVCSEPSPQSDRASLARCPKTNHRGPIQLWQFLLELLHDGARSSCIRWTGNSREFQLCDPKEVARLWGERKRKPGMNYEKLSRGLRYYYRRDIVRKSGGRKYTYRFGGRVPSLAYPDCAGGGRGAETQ
As to conditions: protein: recombinant; tags: N-terminal GST; dsDNA, one strand shown. A digest of the protocol:
as §1

The target of a further assay is T5, ELF3 (Homo sapiens, UniProt P78545 1-371).
T5 sequence: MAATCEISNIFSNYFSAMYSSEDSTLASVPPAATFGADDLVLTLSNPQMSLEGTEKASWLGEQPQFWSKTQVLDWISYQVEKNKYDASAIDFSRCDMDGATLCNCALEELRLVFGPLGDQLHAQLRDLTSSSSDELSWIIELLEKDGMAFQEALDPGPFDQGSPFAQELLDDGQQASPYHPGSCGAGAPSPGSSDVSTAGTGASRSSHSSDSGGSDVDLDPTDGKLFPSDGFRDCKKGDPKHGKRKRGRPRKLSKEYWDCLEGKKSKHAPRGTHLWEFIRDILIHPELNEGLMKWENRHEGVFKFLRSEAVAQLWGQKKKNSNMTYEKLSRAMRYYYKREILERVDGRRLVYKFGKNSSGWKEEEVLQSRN
As to conditions: protein: recombinant; tags: N-terminal GST; dsDNA, one strand shown. A digest of the protocol: as §1

The target of a further assay is CRX (Homo sapiens, UniProt O43186 1-299). The note with it: protein: recombinant; tags: N-terminal GST; dsDNA, one strand shown. The essentials: as §1
CRX, sequence (O43186 whole entry): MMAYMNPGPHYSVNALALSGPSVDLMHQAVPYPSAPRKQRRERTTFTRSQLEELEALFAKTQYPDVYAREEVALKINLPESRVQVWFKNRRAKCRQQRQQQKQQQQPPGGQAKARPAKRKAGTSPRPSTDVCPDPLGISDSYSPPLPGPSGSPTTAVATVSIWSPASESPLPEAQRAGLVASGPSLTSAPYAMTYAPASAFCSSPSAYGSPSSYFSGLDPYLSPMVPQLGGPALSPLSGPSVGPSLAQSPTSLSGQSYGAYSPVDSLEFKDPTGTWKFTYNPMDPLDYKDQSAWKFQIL
The target in the next assay is ETV1 (Homo sapiens, UniProt P50549 1-477). The note with it: protein: recombinant; tags: N-terminal GST; dsDNA, one strand shown. The essentials:
as §1

Another assay has as its target T6, ERF (Homo sapiens, UniProt P50548 1-548).
T6 sequence: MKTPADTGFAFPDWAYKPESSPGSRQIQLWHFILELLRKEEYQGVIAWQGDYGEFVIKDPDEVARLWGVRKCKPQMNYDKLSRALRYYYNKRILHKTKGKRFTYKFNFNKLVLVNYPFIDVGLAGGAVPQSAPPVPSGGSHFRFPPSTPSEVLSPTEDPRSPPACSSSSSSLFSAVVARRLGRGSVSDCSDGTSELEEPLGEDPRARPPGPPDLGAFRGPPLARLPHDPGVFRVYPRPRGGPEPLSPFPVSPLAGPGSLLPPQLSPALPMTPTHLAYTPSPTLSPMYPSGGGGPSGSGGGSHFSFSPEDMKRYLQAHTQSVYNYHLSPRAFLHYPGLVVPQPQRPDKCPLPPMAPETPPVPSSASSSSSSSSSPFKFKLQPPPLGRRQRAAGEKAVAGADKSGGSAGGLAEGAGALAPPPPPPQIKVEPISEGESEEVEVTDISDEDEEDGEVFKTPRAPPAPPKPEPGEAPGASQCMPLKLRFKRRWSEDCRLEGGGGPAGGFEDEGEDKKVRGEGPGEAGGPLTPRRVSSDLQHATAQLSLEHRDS
As to conditions: protein: recombinant; tags: N-terminal GST; dsDNA, one strand shown. A digest of the protocol:
as §1

A further assay has as its target T7, ETV3L (Homo sapiens, UniProt Q6ZN32 1-361).
T7 sequence: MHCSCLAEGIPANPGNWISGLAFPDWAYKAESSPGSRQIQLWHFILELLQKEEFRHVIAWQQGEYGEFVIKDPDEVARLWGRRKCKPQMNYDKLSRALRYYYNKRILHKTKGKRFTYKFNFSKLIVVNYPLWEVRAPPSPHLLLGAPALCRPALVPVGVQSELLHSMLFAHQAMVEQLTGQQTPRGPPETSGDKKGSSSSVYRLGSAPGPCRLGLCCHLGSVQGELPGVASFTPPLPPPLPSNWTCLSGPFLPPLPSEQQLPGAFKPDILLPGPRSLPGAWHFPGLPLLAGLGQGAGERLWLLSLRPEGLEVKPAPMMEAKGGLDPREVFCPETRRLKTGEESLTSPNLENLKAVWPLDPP
As to conditions: protein: recombinant; tags: N-terminal GST; dsDNA, one strand shown. A digest of the protocol: as §1

For a further assay, the target named is T8, ETS2 (Homo sapiens, UniProt P15036 1-469).
T8 sequence: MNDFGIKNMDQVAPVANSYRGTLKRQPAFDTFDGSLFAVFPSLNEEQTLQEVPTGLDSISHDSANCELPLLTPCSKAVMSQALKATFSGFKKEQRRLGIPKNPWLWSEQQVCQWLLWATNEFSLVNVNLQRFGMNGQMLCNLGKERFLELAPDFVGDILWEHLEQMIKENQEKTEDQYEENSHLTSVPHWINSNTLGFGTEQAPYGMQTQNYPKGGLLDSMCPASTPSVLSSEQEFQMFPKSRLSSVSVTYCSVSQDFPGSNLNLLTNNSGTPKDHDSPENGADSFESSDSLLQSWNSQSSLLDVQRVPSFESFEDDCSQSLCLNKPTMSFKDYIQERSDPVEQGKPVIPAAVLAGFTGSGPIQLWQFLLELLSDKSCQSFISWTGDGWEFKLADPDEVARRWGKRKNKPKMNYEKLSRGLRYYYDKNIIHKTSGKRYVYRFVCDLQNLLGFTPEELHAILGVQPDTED
The note with it: protein: recombinant; tags: N-terminal GST; dsDNA, one strand shown. A digest of the protocol:
as §1

A further assay deals with T9, SPDEF (Homo sapiens, UniProt O95238 1-335).
T9 sequence: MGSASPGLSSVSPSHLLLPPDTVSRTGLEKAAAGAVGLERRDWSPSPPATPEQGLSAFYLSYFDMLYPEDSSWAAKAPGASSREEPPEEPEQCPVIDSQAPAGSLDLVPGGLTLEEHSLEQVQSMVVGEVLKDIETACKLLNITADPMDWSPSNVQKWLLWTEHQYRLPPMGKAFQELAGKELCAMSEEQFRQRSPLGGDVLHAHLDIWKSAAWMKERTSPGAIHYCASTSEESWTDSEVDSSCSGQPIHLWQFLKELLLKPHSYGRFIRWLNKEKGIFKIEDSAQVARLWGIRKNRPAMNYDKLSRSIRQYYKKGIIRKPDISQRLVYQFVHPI
The note with it: protein: recombinant; tags: N-terminal GST; dsDNA, one strand shown. The essentials:
as §1

Another assay deals with T10, ETV7 (Homo sapiens, UniProt Q9Y603 1-341).
T10 sequence: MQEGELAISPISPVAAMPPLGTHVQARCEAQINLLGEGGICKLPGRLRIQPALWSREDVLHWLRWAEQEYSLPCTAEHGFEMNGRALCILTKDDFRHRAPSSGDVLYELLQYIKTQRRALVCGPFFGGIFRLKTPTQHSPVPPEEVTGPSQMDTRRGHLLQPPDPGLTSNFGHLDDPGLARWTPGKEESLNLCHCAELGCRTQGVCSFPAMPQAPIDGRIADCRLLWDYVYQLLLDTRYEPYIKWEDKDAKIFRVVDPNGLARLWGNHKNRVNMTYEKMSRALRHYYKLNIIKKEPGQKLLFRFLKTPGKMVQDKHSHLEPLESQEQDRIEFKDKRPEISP
As to conditions: protein: recombinant; tags: N-terminal GST; dsDNA, one strand shown. The essentials: as §1

A further assay addresses T11, ELF5 (Homo sapiens, UniProt Q9UKW6-2 1-255).
T11 sequence: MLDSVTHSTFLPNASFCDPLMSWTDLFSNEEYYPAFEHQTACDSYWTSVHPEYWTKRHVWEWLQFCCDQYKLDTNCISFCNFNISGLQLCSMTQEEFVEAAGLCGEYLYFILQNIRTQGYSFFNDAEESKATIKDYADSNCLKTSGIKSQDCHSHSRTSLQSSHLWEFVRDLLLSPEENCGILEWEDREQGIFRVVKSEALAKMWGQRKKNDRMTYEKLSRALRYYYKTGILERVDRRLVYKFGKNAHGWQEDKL
The note with it: protein: recombinant; tags: N-terminal GST; dsDNA, one strand shown. A digest of the protocol: as §1

The target of another assay is T12, ETV3 (Homo sapiens, UniProt P41162-2 1-143).
T12 sequence: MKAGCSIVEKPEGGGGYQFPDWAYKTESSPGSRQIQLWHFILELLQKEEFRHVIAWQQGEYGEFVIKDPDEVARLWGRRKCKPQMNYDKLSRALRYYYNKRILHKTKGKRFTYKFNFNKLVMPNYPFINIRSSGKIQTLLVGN
The note with it: protein: recombinant; tags: N-terminal GST; dsDNA, one strand shown. The essentials: as §1

The next assay has as its target ETV6 (Homo sapiens, UniProt P41212 1-452). As to conditions: protein: recombinant; tags: N-terminal GST; dsDNA, one strand shown. A digest of the protocol:
as §1

ETV5, sequence (P41161 whole entry): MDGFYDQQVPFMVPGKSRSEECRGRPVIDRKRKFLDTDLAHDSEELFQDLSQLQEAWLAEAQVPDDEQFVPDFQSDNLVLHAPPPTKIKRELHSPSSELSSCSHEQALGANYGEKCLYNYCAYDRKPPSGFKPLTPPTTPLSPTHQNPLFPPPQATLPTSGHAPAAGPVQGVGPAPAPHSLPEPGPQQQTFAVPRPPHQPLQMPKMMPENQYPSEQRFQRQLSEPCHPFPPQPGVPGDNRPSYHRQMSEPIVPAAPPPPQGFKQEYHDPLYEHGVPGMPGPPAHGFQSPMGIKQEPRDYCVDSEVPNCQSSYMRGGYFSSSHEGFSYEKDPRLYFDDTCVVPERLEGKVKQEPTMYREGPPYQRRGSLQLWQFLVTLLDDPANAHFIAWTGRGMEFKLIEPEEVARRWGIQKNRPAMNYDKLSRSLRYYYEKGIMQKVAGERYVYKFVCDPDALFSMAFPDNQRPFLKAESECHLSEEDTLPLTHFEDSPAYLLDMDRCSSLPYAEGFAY
ETV6, sequence (P41212 whole entry): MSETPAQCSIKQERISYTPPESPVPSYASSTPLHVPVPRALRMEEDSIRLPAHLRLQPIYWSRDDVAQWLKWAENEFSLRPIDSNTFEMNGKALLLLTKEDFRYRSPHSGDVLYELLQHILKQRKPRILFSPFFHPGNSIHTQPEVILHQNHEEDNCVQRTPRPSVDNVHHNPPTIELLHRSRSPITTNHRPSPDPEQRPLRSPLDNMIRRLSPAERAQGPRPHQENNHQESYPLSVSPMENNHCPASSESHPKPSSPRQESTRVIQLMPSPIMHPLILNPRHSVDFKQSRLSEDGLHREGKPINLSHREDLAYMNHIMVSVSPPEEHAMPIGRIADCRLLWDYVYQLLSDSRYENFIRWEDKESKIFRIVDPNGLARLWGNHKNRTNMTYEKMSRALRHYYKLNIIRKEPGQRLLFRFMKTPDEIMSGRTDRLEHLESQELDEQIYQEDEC
ETV1, sequence (P50549 whole entry): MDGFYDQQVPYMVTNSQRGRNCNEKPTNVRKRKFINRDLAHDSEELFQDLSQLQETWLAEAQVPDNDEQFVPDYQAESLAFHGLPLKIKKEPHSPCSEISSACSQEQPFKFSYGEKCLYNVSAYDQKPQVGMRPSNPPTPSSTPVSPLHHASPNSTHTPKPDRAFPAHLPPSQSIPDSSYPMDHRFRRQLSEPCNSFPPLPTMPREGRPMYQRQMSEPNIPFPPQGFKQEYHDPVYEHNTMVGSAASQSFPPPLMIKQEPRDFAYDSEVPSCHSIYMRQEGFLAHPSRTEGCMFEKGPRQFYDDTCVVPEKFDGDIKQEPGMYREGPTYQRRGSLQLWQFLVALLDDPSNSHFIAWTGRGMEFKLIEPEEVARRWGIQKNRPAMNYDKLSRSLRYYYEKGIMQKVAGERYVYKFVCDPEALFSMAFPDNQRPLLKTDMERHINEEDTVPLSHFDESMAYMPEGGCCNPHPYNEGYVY

Turning to TTAAGC, the binding signal is 1.18 fold enrichment (6-mer frequency, TF over GST control) with FEV; 1.12 fold enrichment (6-mer frequency, TF over GST control) with ETV5; 2.25 fold enrichment (6-mer frequency, TF over GST control) with HSF1; 1.19 fold enrichment (6-mer frequency, TF over GST control) in the assay with SPIC; 1.22 fold enrichment (6-mer frequency, TF over GST control) in the assay with ELF4; 1.15 fold enrichment (6-mer frequency, TF over GST control) with ELK4. Besides, the binding signal is 1.03 fold enrichment (6-mer frequency, TF over GST control) with ETV2; 1.1 fold enrichment (6-mer frequency, TF over GST control) with ELF3; 3.77 fold enrichment (6-mer frequency, TF over GST control) with CRX; 1.11 fold enrichment (6-mer frequency, TF over GST control) with ETV1; 1.21 fold enrichment (6-mer frequency, TF over GST control) in the assay with ERF; 1.22 fold enrichment (6-mer frequency, TF over GST control) with ETV3L. Also, the binding signal with ETS2 was 1.13 fold enrichment (6-mer frequency, TF over GST control); with SPDEF, 1.04 fold enrichment (6-mer frequency, TF over GST control); with ETV7, 1.13 fold enrichment (6-mer frequency, TF over GST control); in the assay with ELF5 it was 1.14 fold enrichment (6-mer frequency, TF over GST control); with ETV3, 1.22 fold enrichment (6-mer frequency, TF over GST control); in the assay with ETV6, 1.06 fold enrichment (6-mer frequency, TF over GST control).
